Inconclusive results are not listed. A call without a number means that no potency is given here. Activity calls are given as the source filed them. Calls follow the shape of the full dose curve; tested in HEK293 reporter line.
assay: qHTS for Inhibitors of the Functional Ribonucleoprotein Complex (vRNP) of Lassa (LASV) Arenavirus: LASV Primary Screen - GLuc reporter signal (AID 1347082); settings: LASV minigenome vRNP, Gaussia luciferase reporter; series mostly up to 57.5 µM; also: nearly all actives have a fitted effect of over 60% in size
Potency is read from the fitted curve at half-maximal effect.

SMILES | Potency
NC1(c2ccc(-c3nc4ccn5c(=O)[nH]nc5c4cc3-c3ccccc3)cc2)CCC1 | 19.3 µM (active)
CC(C)(C)C(=O)NCCCC(=O)O | inactive
O=C(O)c1ccccc1Nc1cc(Cl)ccc1C(=O)O | inactive
Cc1c(C(=O)NN2CCCCC2)nn(-c2ccc(Cl)cc2Cl)c1-c1ccc(Cl)cc1 | inactive
C[C@H]1COc2c(C3(N)CC3)c(F)cc3c(=O)c(C(=O)O)cn1c23 | inactive
C#C[C@]1(O)CC[C@H]2[C@@H]3[C@H](C)CC4=C(CCC(=O)C4)[C@H]3CC[C@@]21C | inactive
NC(=O)Cc1cccc(C(=O)c2ccccc2)c1N | inactive
CC(=O)OC/C=C(C)/C=C/C=C(C)/C=C/C1=C(C)CCCC1(C)C | inactive
COC(=O)C1=C(C)NC(C)=C(C(=O)OC(C)(C)CN(C)CCC(c2ccccc2)c2ccccc2)C1c1cccc([N+](=O)[O-])c1 (configuration not stated) | inactive
CCN(CC)CCNc1ccc(CO)c2sc3ccccc3c(=O)c12 | inactive
CCCCc1ccc2nc(NC(=O)OC)[nH]c2c1 | inactive
CCCCC(CC)COC(=O)C(C#N)=C(c1ccccc1)c1ccccc1 (configuration not stated) | inactive
CCN(CC)CCCC(C)Nc1c2ccc(Cl)cc2nc2ccc(OC)cc12 (configuration not stated) | inactive
Oc1c(Cl)cc(Cl)cc1Sc1cc(Cl)cc(Cl)c1O | inactive
Nc1ccc2c(c1)CN1C(=O)c3ccccc3C1=N2 | inactive
CCOc1ccc(Cc2nccc3cc(OCC)c(OCC)cc23)cc1OCC | inactive
COC(=O)[C@H]1[C@H]2C[C@@H]3c4[nH]c5cc(OC)ccc5c4CCN3C[C@H]2C[C@@H](OC(=O)/C=C/c2ccc(O)c(OC)c2)[C@@H]1OC | inactive

Reference: PubChem BioAssay (NCATS)
